The results in this text go back to PubChem BioAssay (Tox21).

Molecules are shown by their SMILES. Where “and” joins values, the source holds several entries; their conditions need not be identical. Equal values may be shown once. Results filed as inconclusive are left out. A call without a number means that no potency is given here. Some structures have more than one record in an assay (separate samples or runs), and their calls can disagree. Calls of active or inactive are those of the source. Unless noted, calls come from the whole dose curve; as a rule, active = well fitted cell-killing curve with a large enough effect in the repeat runs; inconclusive = weak or mixed curves; inactive = flat fitted curve, though single readings scatter.

Androgen receptor (Homo sapiens), sequence (P10275 whole entry, looked up): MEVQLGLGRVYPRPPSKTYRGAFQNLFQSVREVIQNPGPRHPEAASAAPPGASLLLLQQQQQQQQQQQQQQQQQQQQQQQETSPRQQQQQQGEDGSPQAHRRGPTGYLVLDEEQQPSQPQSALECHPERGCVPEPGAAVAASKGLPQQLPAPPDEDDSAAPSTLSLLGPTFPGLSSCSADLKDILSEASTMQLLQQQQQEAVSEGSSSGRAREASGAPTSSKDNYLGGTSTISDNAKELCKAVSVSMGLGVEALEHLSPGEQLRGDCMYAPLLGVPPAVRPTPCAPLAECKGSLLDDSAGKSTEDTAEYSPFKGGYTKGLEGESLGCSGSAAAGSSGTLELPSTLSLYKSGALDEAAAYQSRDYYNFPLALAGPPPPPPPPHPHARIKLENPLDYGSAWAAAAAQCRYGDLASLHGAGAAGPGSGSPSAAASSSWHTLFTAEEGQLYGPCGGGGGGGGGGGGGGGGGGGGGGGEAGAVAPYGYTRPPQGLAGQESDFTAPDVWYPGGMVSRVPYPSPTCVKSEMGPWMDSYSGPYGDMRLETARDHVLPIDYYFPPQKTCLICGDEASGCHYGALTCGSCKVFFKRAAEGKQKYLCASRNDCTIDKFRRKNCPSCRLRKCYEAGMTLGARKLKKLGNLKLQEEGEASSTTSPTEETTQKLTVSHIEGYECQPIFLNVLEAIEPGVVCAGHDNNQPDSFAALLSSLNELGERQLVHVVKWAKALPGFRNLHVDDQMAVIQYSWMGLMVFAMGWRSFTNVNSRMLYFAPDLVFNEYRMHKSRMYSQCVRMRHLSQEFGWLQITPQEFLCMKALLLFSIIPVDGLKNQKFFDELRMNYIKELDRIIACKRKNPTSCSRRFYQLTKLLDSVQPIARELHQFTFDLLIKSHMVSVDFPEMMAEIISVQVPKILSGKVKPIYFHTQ

One assay addresses Androgen receptor (Homo sapiens) (UniProt P10275). The experiment in a line: qHTS assay to identify small molecule agonists of the androgen receptor (AR) signaling pathway in the presence of an antagonist (AID 1259381; calls by dose curve; note: nearly all actives have a fitted effect of over 15% in size). The conditions noted are these: MDA-kb2 MMTV-luciferase, AR agonist + nilutamide, 16 h; series mostly up to 92.4 µM; activation: at the top concentration. Put shortly:
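Test compounds at 15 concentrations were incubated for 16hr with MDA-kb2 reporter cells in presence of 3.0uM nilutamide (final). Signal: ONE-Glo luciferase luminescence.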
A general note: In qHTS, concentration-response curves come from the screen itself.
As for `O=[N+]([O-])c1ccc(Cl)c([N+](=O)[O-])c1`, the outcome was inactive.
For the compound `C=CC(=O)OCC(CC)(COC(=O)C=C)COC(=O)C=C`, the outcome was inactive.
For the compound `CC(C)=CC1C(C(=O)OCN2C(=O)C3=C(CCCC3)C2=O)C1(C)C` (stereo unspecified), the result was inactive.
On to `COP(=S)(OC)Oc1ccc(S(=O)(=O)N(C)C)cc1`, for which the outcome was inactive.
On the same count and under the same terms, the entry for `CCC(=O)Nc1ccc(Cl)c(Cl)c1` is “inactive”.
Consider `O=C(O)c1nn(Cc2ccc(Cl)cc2Cl)c2ccccc12`, for which the result was inactive.

Tested on in the next assay: not listed separately
In words: qHTS assay to identify small molecule antagonists of the estrogen receptor beta (ER-beta) signaling pathway - cell viability counter screen (AID 1259382).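 For activity change, negative = cytotoxicity: HEK293T cells carrying ER-beta-UAS-bla reporter stimulated with estradiol.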 Note: nearly all actives have a fitted effect of over 55% in size. Note: potency is the fitted concentration of half-maximal effect. The conditions noted are these: ER-beta-UAS-bla HEK293T viability, CellTiter-Glo luminescence, 16 h; series mostly up to 92.4 µM; activity change, negative = cytotoxicity: at the top concentration. Put shortly: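 In this multiplexed counter screen, cells were seeded at 2,000 per well in medium with 2% charcoal-stripped FBS and incubated 6 hr before compound and 1nM final E2 were added. Sixteen hours later, ATP-based luminescence reported viability.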
Take `N#CCCCCC#N`: the Potency entry was “inactive”.
Regarding `Clc1ccc(C(Cl)(Cl)Cl)cc1`, the Potency result is “inactive”.
The same measure, in the same setting: the figure for `O=[N+]([O-])c1ccc(Cl)c([N+](=O)[O-])c1` is 27.7 µM (active) and 27.3 µM (active); for `CCCCOCC1CO1` (stereo unspecified) it is “inactive”.
Regarding `O=S(=O)(O)C(F)(F)C(F)(F)C(F)(F)C(F)(F)C(F)(F)C(F)(F)C(F)(F)C(F)(F)F`, the Potency was 46.2 µM (active) and inactive.
Still for that read-out and setting: the entry for `CNC(=S)S` is “inactive”.
As to `CCOP(=S)(OCC)SCn1c(=O)oc2cc(Cl)ccc21`, the Potency entry was “inactive”.
In the case of `C[C@]12CCC(=O)C=C1CC[C@@H]1[C@@H]2CC[C@@]2(C)[C@H]1CC[C@]2(C)O`, the Potency result was “inactive”.
Still for that read-out and setting: the same measure for `Cl`: “inactive”.
Turning to `Nc1ccc([N+](=O)[O-])cc1N`, the “activity change, negative = cytotoxicity” value is -10.2% (inactive).
Turning to `CCOP(=S)(OCC)SCSC(C)(C)C`, the Potency result was “inactive”.
Still for that read-out and setting: the same measure for `C=CC(=O)OCC(CC)(COC(=O)C=C)COC(=O)C=C`: 31.5 µM (active) and 19.3 µM (active); for `CCCCC(C#N)(Cn1cncn1)c1ccc(Cl)cc1` (stereo unspecified): “inactive”; for `C[N+](C)(C)CC(=O)O`: “inactive”.
As to `CS(=O)(=O)NC(=O)c1cc(Oc2ccc(C(F)(F)F)cc2Cl)ccc1[N+](=O)[O-]`, the Potency result was “inactive”.
On the same count and under the same terms, the entry for `CC(C)=CC1C(C(=O)OCN2C(=O)C3=C(CCCC3)C2=O)C1(C)C` (stereo unspecified) is “inactive”; for `ClC(Cl)=C(Cl)C(Cl)=C(Cl)Cl` it is “inactive”; for `O=C1Nc2ccc(Cl)cc2C(c2ccccc2)=NC1O` (stereo unspecified) it is “inactive”.
On to `COP(=S)(OC)Oc1ccc(S(=O)(=O)N(C)C)cc1`, for which the Potency result is “inactive”.
`CCCCOCCOC(C)=O`: the Potency result is “inactive”.
Regarding `CC(C)(c1ccccc1)c1ccc(O)c(C(C)(C)c2ccccc2)c1`, the Potency was 24.1 µM (active) and 30.6 µM (active).
Consider `NN=C(N)N`, for which the Potency entry was “inactive”.
With `ClCC(Cl)CCl`, the Potency result was “inactive”.
The same measure, in the same setting: the entry for `[Cl-].[Cl-].[Cl-].[Fe+3]` is “inactive”; for `C[N+](C)(C)C` it is “inactive”.
Consider `CCC(=O)Nc1ccc(Cl)c(Cl)c1`, for which the Potency entry is “inactive”.
Still for that read-out and setting: the entry for `CC(C)(C#N)N=NC(C)(C)C#N` is “inactive”.
With `O=[N+]([O-])c1ccc(Nc2ccccc2)cc1`, the “activity change, negative = cytotoxicity” value was -5.25% (inactive).
Turning to `C[C@]12CC[C@H]3[C@@H](CCC4=CC(=O)CC[C@@H]43)[C@@H]1CC[C@@H]2O`, the Potency result is “inactive”.
The same measure, in the same setting: the entry for `O=NN(c1ccccc1)c1ccccc1` is “inactive”.
On the same count and under the same terms, the same measure for `c1ccc(C2CO2)cc1` (stereo unspecified): “inactive”; for `C[N+](C)(C)CC(=O)[O-]`: “inactive”.
For the compound `O=C1C(Cl)=C(Cl)C(=O)c2ccccc21`, the Potency was 19.4 µM (active) and 30.6 µM (active).
As for `CCC[CH2][Sn]([Cl])([CH2]CCC)[CH2]CCC`, the Potency is 1.73 µM (active) and 1.93 µM (active).
Same read-out and setting: the same measure for `CC1CC(=O)O1` (stereo unspecified): “inactive”; for `CCOP(=O)(O)OCC` (tested in a mixture with another compound): “inactive and 30.4 µM (active)”.

The target in a further assay is Estrogen receptor (Homo sapiens) (UniProt P03372). The experiment in a line: qHTS assay to identify small molecule agonists of the estrogen receptor alpha (ER-alpha) signaling pathway in the presence of an antagonist (AID 1259383; calls by dose curve; note: nearly all actives have a fitted effect of over 15% in size; note: potency is the fitted concentration of half-maximal effect; for activation: top concentration of the series differs between compounds). The conditions noted are these: VM7Luc4E2 cells, ERE-luciferase, +ICI-182,780, 22 h; series mostly up to 92.4 µM; activation: at the top concentration. Put shortly: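 Stably transfected VM7Luc4E2 reporter cells, kept 5 days in charcoal-stripped serum, received ICI-182,780 at 10.0nM final before compound addition. Following 22hr incubation at 37C and 5% CO2, luciferase signal was read by luminescence.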
Estrogen receptor (Homo sapiens), sequence (P03372 whole entry, looked up): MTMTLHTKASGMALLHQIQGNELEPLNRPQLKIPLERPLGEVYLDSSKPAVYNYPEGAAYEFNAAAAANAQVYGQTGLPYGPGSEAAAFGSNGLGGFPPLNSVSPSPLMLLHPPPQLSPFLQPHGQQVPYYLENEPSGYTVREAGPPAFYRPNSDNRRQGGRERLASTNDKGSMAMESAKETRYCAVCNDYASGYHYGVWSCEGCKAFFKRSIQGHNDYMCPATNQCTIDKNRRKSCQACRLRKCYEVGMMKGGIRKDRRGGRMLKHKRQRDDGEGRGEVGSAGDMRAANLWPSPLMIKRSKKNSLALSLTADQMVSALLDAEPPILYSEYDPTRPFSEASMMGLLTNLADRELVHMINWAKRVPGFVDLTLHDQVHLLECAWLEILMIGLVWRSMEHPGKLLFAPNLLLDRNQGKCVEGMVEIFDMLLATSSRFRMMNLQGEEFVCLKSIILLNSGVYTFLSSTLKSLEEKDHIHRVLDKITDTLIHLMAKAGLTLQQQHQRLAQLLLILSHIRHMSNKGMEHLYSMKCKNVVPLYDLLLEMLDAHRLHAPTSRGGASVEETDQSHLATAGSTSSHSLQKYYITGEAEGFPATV
With `Clc1ccc(C(Cl)(Cl)Cl)cc1`, the Potency result was “inactive”.
On to `O=[N+]([O-])c1ccc(Cl)c([N+](=O)[O-])c1`, for which the Potency entry is “inactive”.
With `CCCCOCC1CO1` (stereo unspecified), the Potency result was “inactive”.
As for `CNC(=S)S`, the Potency entry was “inactive”.
The same measure, in the same setting: the entry for `CCOP(=S)(OCC)SCn1c(=O)oc2cc(Cl)ccc21` is “inactive”.
For `C[C@]12CCC(=O)C=C1CC[C@@H]1[C@@H]2CC[C@@]2(C)[C@H]1CC[C@]2(C)O`, the Potency was 11.3 µM (active) and 10.6 µM (active).
Regarding `CCOP(=S)(OCC)SCSC(C)(C)C`, the Potency entry is “inactive”.
On to `C=CC(=O)OCC(CC)(COC(=O)C=C)COC(=O)C=C`, for which the Potency result is “inactive”.
Still for that read-out and setting: the same measure for `CCCCC(C#N)(Cn1cncn1)c1ccc(Cl)cc1` (stereo unspecified): “inactive”; for `C[N+](C)(C)CC(=O)O`: “inactive”.
In the case of `ClC(Cl)=C(Cl)C(Cl)=C(Cl)Cl`, the Potency entry is “inactive”.
On the same count and under the same terms, the same measure for `COP(=S)(OC)Oc1ccc(S(=O)(=O)N(C)C)cc1`: “inactive”; for `CCCCOCCOC(C)=O`: “inactive”; for `CC(C)(c1ccccc1)c1ccc(O)c(C(C)(C)c2ccccc2)c1`: “inactive”.
For `C[N+](C)(C)C`, the Potency result is “inactive”.
Same read-out and setting: the entry for `CC(C)(C#N)N=NC(C)(C)C#N` is “inactive”; for `O=[N+]([O-])c1ccc(Nc2ccccc2)cc1` it is “inactive”.
Consider `C[C@]12CC[C@H]3[C@@H](CCC4=CC(=O)CC[C@@H]43)[C@@H]1CC[C@@H]2O`, for which the Potency is 1.21 µM (active) and 6.68 µM (active).
As to `CC[n+]1c(-c2ccccc2)c2cc(N)ccc2c2ccc(N)cc21`, the Potency result is “inactive”.
Still for that read-out and setting: the entry for `O=C(O)c1nn(Cc2ccc(Cl)cc2Cl)c2ccccc12` is “inactive”; for `O=NN(c1ccccc1)c1ccccc1` it is “inactive”; for `C[N+](C)(C)CC(=O)[O-]` it is “inactive”.
Turning to `O=C1C(Cl)=C(Cl)C(=O)c2ccccc21`, the Potency entry is “inactive”.
On to `CCC[CH2][Sn]([Cl])([CH2]CCC)[CH2]CCC`, for which the Potency result was “inactive”.
